Compound activity (PubChem BioAssay)
DT40 TDP1 no CPT = qHTS for Inhibitors of human tyrosyl-DNA phosphodiesterase 1 (TDP1): qHTS in cells in absence of CPT; AID 686978, 2013; hit rate 15% among 420,000; Potency, µM (titrated, usually from 46.2 µM), inactives show at the top dose activity change, negative = growth inhibition, usual class: inhibitors; DT40 Tdp1-/- hTDP1 cells, no CPT, ATP luminescence, 48 h; note: % is set by controls: 0 for no effect and ±100 for the full control effect; nearly all actives have a fitted effect of over 55% in size
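No-CPT arm: Tdp1-/-;hTDP1 DT40 cells (400/well) plus compounds, incubated ≥48 hr at 37 °C. Readout CellTiter-Glo luminescence.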
HT1080-NT tox = kills 2HG-producing HT-1080-NT fibrosarcoma cells; HT-1080-NT fibrosarcoma viability, CellTiter-Glo ATP luminescence, 48 h; Potency, µM (highest dose often 46.1 µM), inactives show at the top dose activity, negative = less viability, usual class: cytotoxic; hit rate 1.6% among 360,000; AID 686970;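 note: NT is the 2HG producing partner of a matched IDH1 knockdown line; 0% = DMSO-treated cells and -100% = media-only wells without cells; nearly all actives have a fitted effect of over 55% in size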
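Toxicity toward the 2HG-producing NT line was scored as %Activity, normalised to DMSO and no-cell wells, from CellTiter-Glo luminescence after 48 hours' treatment.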
TDP1 cell CPT = growth inhibition of DT40 Tdp1-/-;hTDP1 cells with camptothecin (screen for TDP1 inhibitors). chicken DT40 Tdp1-/-;hTDP1 cells + 20 nM CPT, ATP luminescence, 48 h. Potency, µM (doses to about 46.2 µM), for the others: at the highest dose activity change, negative = growth inhibition, actives largely listed as inhibitors. hit rate 12% among 420,000. AID 686979; note: % is set by controls: 0 for no effect and ±100 for the full control effect; nearly all actives have a fitted effect of over 55% in size
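Chicken DT40 Tdp1-/- cells complemented with human TDP1, 400 cells/well, exposed to compounds plus 20 nM camptothecin for at least 48 h at 37 C; viability read as ATP content by CellTiter-Glo luminescence.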
HepG2 tox = counter-screen for TGF-b inhibitors: cytotoxicity in HepG2 cells; HepG2 CAGA-GFP viability, ATP luminescence, 18 h; Potency, µM (titrated, usually from 46.1 µM), for the others: top-dose activity change, negative = cytotoxicity, hits mostly cytotoxic; hit rate 0.76% among 410,000
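HepG2 CAGA-GFP cells (1000/well, DMEM with 1% FBS) received compound, then TGF-beta at 500 pg/mL final, and were incubated 18 hours at 37 degrees C. Viability was read by CellTiter-Glo luminescence. Media-only wells were set as complete cell-killing and DMSO as no toxicity.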
TGFb inhibitor = TGF-b pathway inhibition; HepG2 CAGA-GFP TGF-b/SMAD3 reporter, GFP fluorescence, 18 h; TGF-beta stimulated, 500 pg/mL final; Potency, µM (doses to about 46.1 µM), for inactives: at the top dose activity, negative = inhibition, usual class: inhibitors; hit rate 1.2% among 410,000; AID 588855; note: % is set by controls: 0 for no effect and ±100 for the full control effect; nearly all actives have a fitted effect of over 65% in size
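TGF-beta reporter screen: HEPG2 CAGA-GFP, 1% FBS, 500 pg/mL TGF-beta final, 18 h; per-cell GFP summed per well; curves fitted and categorized by class.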
HT1080 IDH1KD tx = kills HT-1080 cells with IDH1 knockdown. HT-1080 IDH1 knockdown viability, ATP luminescence, 48 h. hit rate 2% among 360,000. Potency, µM (series often up to 46.1 µM), inactives show at the highest dose activity, negative = toxicity, usual class: cytotoxic;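 note: 0% = DMSO wells and -100% = cell-free medium wells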
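Viability of IDH1-knockdown HT-1080 fibrosarcoma cells was assessed by CellTiter-Glo after 48 h at 37 °C with titrated compound; concentration-effect curves were classified by fit quality and response size.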
The depositor's hits bear a star; ? = inconclusive; nt = no result given; [ ] = dose if it differs, or a comment. Rows were chosen to be rich in hits. Some 17% of all compounds tested hit in one or more screens of this group. Calls come from the whole dose curve; as a rule, active = well fitted curve in the direction sought with a large enough effect; inconclusive = small, poorly fitted or top-dose-only effect, or another doubt; inactive = no such curve, though single readings can be large; an effect the other way counts as inactive or inconclusive. Potency is the fitted concentration of half-maximal effect.

SMILES	DT40 TDP1 no CPT	HT1080-NT tox	TDP1 cell CPT	HepG2 tox	TGFb inhibitor	HT1080 IDH1KD tx
NN=C(c1cccc([N+](=O)[O-])c1)c1cccc([N+](=O)[O-])c1	?	0.2%	1.2%	-25.9%	-0.9%	-0.1%
COCC(=O)Nc1cc(C(=O)N2CCc3c(Cl)cccc3C2)c2c(c1)nc(-c1ccncc1)n2C	2.9%	nt	4.2%	nt	nt	nt
CCCCCCCc1nn2c(=O)cc(O)nc2s1	?	-4.9%	?	-1.6%	5.8%	0.3%
CC(C)NC(=S)NNc1ncnc2sc3c(c12)CC(C)(C)OC3	?	6.9%	-5.5%	-25.2%	-17.1%	1.0%
CC(C)(C)c1ccc(C(=O)NCC(=O)N/N=C/c2ccccc2OCC(=O)O)cc1	3.2%	-0.2%	3.9%	1.8%	3.6%	2.6%
COc1cc(/C=C/c2nc(C#N)c(N3CCN(C)CC3)o2)cc(OC)c1OC	8.2µM*	nt	8.2µM*	-13.1%	0.4%	nt
CCOc1ccc2nc(NC(=O)c3ccco3)sc2c1	?	20.6µM*	?	-52.3%	-5.8%	18.4µM*
CCc1ccccc1NNC(=O)c1cc(C)on1	?	-14.1%	-15.5%	-30.6%	-27.1%	-22.6%
COc1ccccc1NC(=O)c1cc2c(CO)cnc(C)c2oc1=Nc1ccc(OC)c(OC)c1	?	-11.0%	9.2µM*	-11.6%	-1.4%	-16.2%
Oc1cccc(Nc2ncnc3c2oc2ccccc23)c1	?	-26.4%	11.6µM*	-14.1%	0.0%	?
COC(=O)[C@@H](NCc1ccc(B(O)O)cc1)C(C)C	-14.4%	1.7%	-1.5%	-14.7%	7.5%	8.1%
CCc1cccc(OCC2Cn3c(nc4c3c(=O)[nH]c(=O)n4C)O2)c1 (configuration not stated)	?	2.8%	8.2µM*	-21.6%	-0.3%	3.0%
CCNC(=O)/C(C#N)=C/c1c(N2CCCCCC2)nc2c(C)cccn2c1=O	23.1µM*	0.2%	?	-17.6%	8.9%	-9.9%
Cc1ccc(-n2nc3c(N4CCC(C(=O)NCCC(C)C)CC4)nnc(C)c3c2C)cc1	?	nt	16.4µM*	-9.3%	?	nt
C=CCOc1c(Br)cc(CNCCCN2CCOCC2)cc1OC	?	-15.5%	-27.8%	-17.0%	1.2%	-8.2%
CCCn1c(SCC(=O)NCCc2ccc(Cl)cc2Cl)n[nH]c1=O	-19.7%	-2.9%	-21.7%	-26.4%	3.9%	5.7%[9.24 µM]
CCOc1ccc(C(=O)Nc2c(C(=O)Nc3ccccc3OC)oc3ccccc23)cc1OCC	?	nt	-3.5%	-11.3%	9.4%	nt
CC(C)(C)C(=O)OCOP(=O)(COCCn1cnc2c(N)ncnc21)OCOC(=O)C(C)(C)C	-25.3%	nt	-26.5%	nt	nt	nt
CCC(C)NC(=O)c1c(N)n(/N=C/c2ccccn2)c2nc3ccccc3nc12 (configuration not stated)	20.6µM*	-8.7%	20.6µM*	0.1%	19.6%	0.9%
CC[C@H](CO)Oc1cc(NCc2ccc(Cl)c(Cl)c2)c2ncn(C(C)C)c2c1	?	?	16.4µM*	-59.6%	?	-23.0%
O=c1ccc(-c2nc3ccccc3n2C(CCc2ccccc2)c2nc3ccccc3[nH]2)c[nH]1 (configuration not stated)	?	-19.1%	?	nt	nt	-11.7%
COc1ccc(Cl)cc1N1C(=NC(=O)C2CCCO2)SC2CS(=O)(=O)CC21 (configuration not stated)	9.4%	-0.5%	-0.4%	2.6%	-9.7%	7.4%
COC(=O)c1ccc(OCC2c3cc(OC)c(OC)cc3CCN2C(=O)c2ccco2)cc1 (configuration not stated)	20.6µM*	-28.8%	23.1µM*	-20.5%	0.3%	?
CCCCC(=O)NCCNc1nc2c(c(=O)n(C)c(=O)n2C)n1Cc1ccc(F)cc1	?	-17.0%	-17.3%	-3.7%	-1.0%	-5.7%
COc1cccc2sc3cc(C#Cc4ccccn4)ccc3c(=O)c12	16.4µM*	-13.2%	18.4µM*	26.9%	14.6%	-24.3%
SMILES	DT40 TDP1 no CPT	HT1080-NT tox	TDP1 cell CPT	HepG2 tox	TGFb inhibitor	HT1080 IDH1KD tx
CC1=CC(C)(C)N2C(=O)C(=Nc3ccc(O)cc3)c3cccc1c32	3.26µM*	16.4µM*	4.11µM*	-97.4%	12.6µM*	25.9µM*
CC(C)c1onc(C(=O)N2CCCCCC2)c1[N+](=O)[O-]	?	3.8%	-0.1%	2.0%	-6.0%	-4.6%
COc1cccc(Cn2cnc(-c3ccccc3OC)c2C2CC2)c1	20.6µM*	?	?	nt	nt	?
CC(C#N)Sc1nnc(Nc2ccccc2)s1 (configuration not stated)	18.4µM*	15.2%	-105.6%	-4.8%	-6.4%	15.7%
CCOC(=O)/C(=C/C=C1\Sc2cc(C)c(C)cc2N1CC)C(C)=O	2.31µM*	-7.8%	4.61µM*	-0.3%	119.2%	-5.0%
CC(OC(=O)c1ccc(F)c(S(=O)(=O)N2CCOCC2)c1)C(=O)NC1CCCC1 (configuration not stated)	-10.7%	0.9%	4.6%	0.6%	0.9%	9.3%
O=C(C1=C[C@H](c2ccc3c(c2)OCO3)C[C@H](OCCCCO)O1)N1CCN(Cc2ccc3c(c2)OCO3)CC1	18.4µM*	2.7%	?	-5.5%	-12.1%	-1.0%
CCC(=O)N(CCC(c1ccccc1)c1ccco1)Cc1cccs1 (configuration not stated)	20.6µM*	-5.1%	16.4µM*	-8.5%	?	?
CC(=O)Nc1cccc(C(=O)NCc2ccc3c(c2)CCN3C(=O)c2ccccc2)c1	?	nt	?	-6.2%	-21.3%	nt
COc1ccc(NC(=O)CN2C(=O)NC(C)(c3ccc(C)cc3)C2=O)c([N+](=O)[O-])c1 (configuration not stated)	?	-4.4%	?	-2.3%	6.0%	-4.0%
CCOc1cc(-c2cc(-c3ccccc3)nc(N)c2C#N)ccc1O	?	-28.6%	23.1µM*	-50.8%	25.1%	-25.4%
Cc1cccc(Cn2c(C)c(C)c3cc(C(=O)NCc4ccco4)ccc32)c1	23.1µM*	nt	16.4µM*	-16.5%	?	nt
CCOC(=O)N1CCN(C(=O)c2cc(COc3ccc4ncccc4c3)on2)CC1	6.51µM*	-10.1%	6.51µM*	-19.2%	-5.0%	-16.7%
COc1ccc(C2/C=C\CN(C(=O)C3CC3)C(Cc3ccccc3)C(=O)N2Cc2ccc(F)cc2)cc1 (configuration not stated)	nt	nt	nt	0.3%	?	nt
CCCNC(=O)Nc1nc(CC(=O)OCC)cs1	-4.4%	16.9%	-1.4%	-5.9%	-1.7%	14.7%
CC1CCC/C=C/C(=O)c2c(O)cc(O)cc2CC(=O)O1 (configuration not stated)	4.11µM*	18.4µM*	4.61µM*	-68.0%	7.08µM*	20.6µM*
CC(C)CCN1C(=O)c2ccccc2C1c1nnnn1C(C)C (configuration not stated)	?	13.6%	?	nt	nt	28.4%
Nc1nc2ncccc2cc1C(=O)NCCc1cccs1	13µM*	-13.5%	23.1µM*	nt	nt	14.6µM*
